Screening data as filed in PubChem BioAssay.
TCR activator – activates T cell receptor signaling. 330,000 tested, under 10 active. Potency, µM (titrated, usually from 9.22 µM), most hits filed as activators. AID 504894. primary human leukocytes, anti-CD3, IL-2 HTRF, 48 h
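TCR engagement came from a-CD3 beads alone, with compounds added to primary human leukocytes for 48 hr. Secreted IL-2 bridged europium cryptate- and d2-labelled anti-IL-2 antibodies, giving FRET emission at 665nm after 320nm excitation.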
BRCA1 expr act – increases BRCA1 expression; AID 624202; Potency, µM (highest dose often 46.1 µM), actives largely listed as activators; 380,000 compounds, 1.1% hits; MCF7-BRCA1-FFLuc reporter, luminescence, 48 h; response scale: scaled: vehicle 0%, 10 µM genistein 100%; note: nearly all actives have a fitted effect of over 80% in size
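Quantitative HTS in MCF7 cells stably reporting BRCA1 expression via firefly luciferase. Compound treatment lasts 48 h at 37 °C in phenol-red free MEM. Activation is expressed relative to genistein at 10 microM and DMSO.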
p53 reactivation – restores transcriptional activity of mutant p53 | AID 504706 | Potency, µM (highest dose often 92.2 µM), hits mostly activators | H1299 p53-A138V BP100-luciferase reporter, luminescence, 24 h | 320,000 compounds, 0.063% hits; note: nearly all actives have a fitted effect of over 45% in size
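p53-null H1299 cells stably carrying temperature-sensitive p53-A138V and a BP100-luciferase reporter were pinned with compounds (4-point, 1:5 series) and held 24 hrs at 37 deg C. Luminescence was read 10 min after detection reagent.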
IL2 activator – IL-2 activation | IL-2 activation reporter assay, cell-based qHTS; stimulated with anti-CD3/CD4/CD28 beads; in transgenic mouse T cells | activation, % (series mostly up to about 46 µM) | 360,000 compounds, 0.065% hits | AID 652025; in the data active = activation above about 50%; inconclusive = mostly about 30% to 49%
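Using fluorescent plate cytometry, EGFP and DsRed are detected in transgenic mouse T cells stimulated 18 h at 37 degrees C with antibody-coated beads after 60 min compound pretreatment.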
uPA surface inh – inhibitors of cell surface uPA generation. Potency, µM (highest dose often 38.3 µM), actives largely listed as inhibitors. 330,000 compounds, 0.31% hits. cell surface uPA generation assay, qHTS; active = well fitted inhibition curve with a large enough effect; inconclusive = small, poorly fitted or top-dose-only effect; inactive = no such curve, though single readings can be large or run the other way; tested in mouse RAW 264.7 cells; note: nearly all actives have a fitted effect of over 55% in size
A number is an active result; n = inactive; u = inconclusive; x = no result given. Sampled rows, rich in hits. Any-hit rate of the full collection: about 1.4%. Unless noted, calls come from the whole dose curve; as a rule, active = well fitted curve in the direction sought with a large enough effect; inconclusive = small, poorly fitted or top-dose-only effect, or another doubt; inactive = no such curve, though single readings can be large; an effect the other way counts as inactive or inconclusive.

SMILES	TCR activator	BRCA1 expr act	p53 reactivation	IL2 activator	uPA surface inh
COc1cc2c(C(=O)N3CCN(c4ccc(F)cc4)CC3)cn(CC(C)C)c(=O)c2cc1OC	x	n	x	x	x
COc1ccccc1NC(=O)C1=C(C)Nc2nc(SCc3ccccc3)nn2C1c1cccc(O)c1 (centres undefined)	x	n	x	x	x
O=C(CN1C(=O)CCC1=O)Nc1nc(-c2ccccn2)cs1	n	n	n	n	u
CCCN1CNc2c(c(=O)[nH]c(=S)n2CCc2ccc(C)c(C)c2)C1	x	n	x	x	x
COc1ccc2ccccc2c1/C=N/Nc1ccc(Cl)c(C(=O)O)c1	n	n	u	n	n
Oc1ccc2ccccc2c1/C=N/Nc1ccccc1	n	n	n	n	n
CCc1ccccc1N(C)S(=O)(=O)c1ccc2c(c1)C(C)(C)C(=O)N2C	x	n	x	x	x
O=C(NCc1ccccc1)c1noc2c1CCCC2	n	n	n	n	x
O=c1c(Br)c(Br)cnn1-c1ccccc1	n	n	n	n	n
c1cn2c(NC3CCCC3)c(-c3ccc(N4CCOCC4)cc3)nc2cn1	n	n	u	n	5.6µM
O=C(/C=C/c1ccccc1)Nc1ccc(Cl)cn1	n	3.55µM	n	n	n
C/C(=N\NC(=O)c1ccco1)c1ccc(-c2ccccc2)cc1	n	8.91µM	u	n	n
O=C(OCC(=O)N1CCc2ccccc2C1)c1c(F)cccc1Cl	x	6.31µM	u	n	u
CCOC(=O)COc1cccc2c(=O)n(CC(=O)NCc3ccc4c(c3)OCO4)ccc12	n	n	n	n	1µM
Cc1cccc(NC(=O)Cc2noc3ccccc23)c1	n	11µM	u	n	n
CCC(C)NC(=O)c1cn(CC)c2ccc(S(=O)(=O)N3CCc4ccccc4C3)cc2c1=O (centres undefined)	x	n	x	x	x
c1cc(CSc2nnc(-c3ccc4c(c3)OCO4)o2)ccn1	n	3.2µM	u	n	n
CCOC(=O)c1c(Nc2ccc(C)c(C)c2)nnc(-c2ccccc2)c1-c1ccccc1	x	n	x	x	x
Cc1ccc(CNC(=O)Nc2cccc(C)c2)cc1	n	8.91µM	n	n	n
COc1cc(/C=C(\C#N)C(=O)Nc2cccc(C(=O)O)c2)ccc1OCc1ccc(C)cc1	n	5µM	u	n	n
Cc1cccc(NC(=O)c2ccc([N+](=O)[O-])o2)c1C	n	n	n	n	n
CCOc1ccc(Cc2nc(N)nc(N)n2)cc1	n	n	n	n	n
COc1ccc(NC(=O)c2cc(-c3ccccc3)nc3c2cnn3C(C)C)cc1	n	n	n	n	8.9µM
S=C(NCCc1ccccc1)Nc1ccccn1	n	10µM	u	n	n
COc1ccc2c(c1)c1nnc(SC)nc1n2Cc1ccccc1	x	n	x	x	x
SMILES	TCR activator	BRCA1 expr act	p53 reactivation	IL2 activator	uPA surface inh
COc1ccc(-c2nsc3c(N4CCCCC4C)ncnc23)cc1 (centres undefined)	n	n	n	n	3.16µM
CC(C)(C)c1ccc(C(=O)C[n+]2ccccc2Cl)cc1	x	7.94µM	x	x	x
Cc1ccc(C)c(-c2ccc(=O)n(C(C)C(=O)Nc3ccccc3C(F)(F)F)n2)c1 (centres undefined)	x	n	x	x	x
C/C(NC(=O)c1ccccc1)=C1/C(=O)CC2C1C2(C)C (centres undefined)	n	11.2µM	u	n	n
CC(C)(C)NCC(=O)N/N=C/c1ccc(OCc2ccccc2)cc1	n	10µM	n	n	n
O=C(NN=Cc1c(O)ccc2ccccc12)c1ccc2c(c1)OCO2	n	n	n	n	8.91µM
O=C(Nc1ccc2nc3n(c(=O)c2c1)CCCC3)c1cccc(F)c1	n	10µM	n	n	n
Cc1ccc(NC(=O)CSc2nc3ccccc3nc2Cc2ccccc2)c(C)c1	x	n	x	x	x
O=c1cc(-c2ccc(O)cc2)oc2c1ccc1ccccc12	n	n	u	n	n
CCOC(=O)c1sc(N)c(C(=O)OCC)c1C	n	n	n	n	n
Cc1ccc(C)c(C(=O)C[n+]2cccc(Br)c2)c1	x	n	x	x	x
N#C/C(=C\c1ccc(N2CCCCC2)o1)C(=O)Nc1cccc(Br)c1	n	1µM	u	n	n
Cc1ccc(-c2c(C)n3c4c(=O)n(C)c(=O)n(C)c4nc3n2CCCO)cc1	x	n	x	x	x
O=C1C2CCCN2C(=O)N1CCCCN1CCN(c2cccc(Cl)c2)CC1 (centres undefined)	n	n	n	n	2.8µM
N#Cc1ccc(Oc2ccc(S(=O)(=O)N3CCCCC3)cn2)cc1	n	n	n	n	n
N=C1S/C(=C\c2ccco2)C(=O)N1c1nccs1	n	n	n	n	7.94µM
CN(c1ccccc1)c1nc(N)c([N+](=O)[O-])c(N2CCCCC2)n1	n	n	n	n	n
Cc1ccc(CSc2ncnc3c2cnn3-c2ccccc2)cc1	n	n	n	n	n
Cc1ccc2oc(-c3ccccc3)nc2c1	n	u	u	n	n
COc1cc(-c2noc(-c3ccc(N(C)C)c([N+](=O)[O-])c3)n2)cc(OC)c1OC	x	n	x	x	x
CCCCCCCCCCCCOC(=O)N1CCN(/[N+]([O-])=N/Oc2ccc([N+](=O)[O-])cc2[N+](C)=O)CC1	x	n	x	x	x
COCCCNC(=O)c1ccc2c(c1)N=C(C)c1c(C)ccc(C)c1S2	x	n	x	x	x
Cc1ccc(-c2csc(NC(=O)C3CC(=O)N(c4ccc5c(c4)OCCO5)C3)n2)o1 (centres undefined)	x	n	x	x	x
CS(=O)(=O)N1CCN(c2nc3ccccc3s2)CC1	x	13µM	u	n	n
Cn1cc(C(=O)c2ccccc2)cc1-c1nc2ccccc2n1C	n	n	n	n	n
SMILES	TCR activator	BRCA1 expr act	p53 reactivation	IL2 activator	uPA surface inh
CCOC(=O)c1ccc(NC(=O)c2nn(C)cc2Br)cc1	n	5.01µM	n	n	n
COCCNC(=O)c1cc2oc3ccccc3c2n1C	n	10µM	u	n	n
COC(=O)c1ccc(NC(=O)Cn2nnc3ccccc32)cc1	n	10µM	u	n	n
O=[N+]([O-])c1ccc2oc(-c3ccccc3)nc2c1	n	3.2µM	n	n	n
COc1ccc(-c2nn(Cc3ccccc3)cc2C(=O)N2CCN(c3ccccn3)CC2)cc1OC	n	n	n	n	n
CC[C@@H](C)[C@@H](C(=O)Nc1ccc(C)cc1)N1Cc2ccccc2C1=O	x	n	x	x	x
O=C(Cn1nnc2ccccc21)Nc1ccc([N+](=O)[O-])cc1	n	n	n	n	n
COc1ccc(OCc2cc(C(=O)N(C)Cc3nnc(C)o3)no2)c(Cl)c1	n	7.1µM	u	n	n
CNC(=S)N1CCN(c2nc3ccccc3s2)CC1	n	7.1µM	n	n	n
Cc1ccc(-n2ncc(Br)c(Br)c2=O)cc1	n	n	n	n	12.6µM
CCOC(=O)Cn1cnc2c(sc3nc(C)cc(C)c32)c1=O	n	n	n	n	n
CC1CCc2sc(C(=O)NC3CCCCC3)cc2C1 (centres undefined)	n	11.2µM	x	n	n
COC(=O)c1sc2nc3c(cc2c1N)COC(C)(C)C3	n	4.47µM	u	n	n
